# A number with no mark means an inactive call. The call rests on the fitted dose curve; in most records, active means well fitted curve in the direction sought with a large enough effect; inactive means no such curve, though single readings can be large or run the other way.
# Target: Pyruvate kinase PKM (Homo sapiens) (UniProt P14618)
# Experiment: Secondary Concentration-Response Assay for Activators of Human Muscle isoform 1 Pyruvate Kinase: for Probe SAR
# Conditions: purified hPK-M1, ATP production, Kinase-Glo luminescence
# Excerpt: NIH Chemical Genomics Center [NCGC]
# Matthew G. Vander Heiden, M.D., Ph.D. [Harvard Medical School, 77 Avenue Louis Pasteur, Boston, MA 02115]
# Human pyruvate kinase […] (hPK-M1) enzyme was supplied as a highly purified (>95% pure) preparation from Harvard Medical School and assayed for its ability to generate ATP from ADP using phosphoenolpyruvate (PEP) as a substrate. ATP generation was detected in a coupled reaction by luciferase-mediated luminescence, an ATP-dependent process. Pyruvate kinase substrates, PEP and ADP, were present in the assay at Km and approximately 10-fold below Km respectively. The enzyme was assayed at an intermediate level of activity to screen for both inhibitors and activators.
# NCGC Assay Protocol Summary for M1-isoform:
# Three uL of substrate mix (at r.t.) in assay buffer (50 mM Imidazole pH7.2, 50 mM KCl, 7 mM MgCl2, 0.01% Tween 20, 0.05% BSA) was dispensed into white solid bottom 1,536 well microtiter plates so that the final concentrations of substrates in the assay were 0.1 mM ADP and 0.5 mM PEP. 23 nL of compound were delivered by a pin tool and 1 uL of enzyme mix (final concentration of 1 nM) in assay buffer (4 degree Celsius) was added. Plates were incubated at room temperature for 1 hour. Two uL of detection mix (Kinase-Glo, Promega; at 4 degree Celsius protected from light) was added and luminescence read by a ViewLux (Perkin Elmer) at 1 second exposure/plate. Data were normalized to the uninhibited (row 31). Additionally, a no enzyme and 5-fold enzyme control was dispensed in row 32, split equally between the two conditions.
# Chain of Pyruvate kinase PKM (Homo sapiens) (P14618 whole entry, looked up, canonical isoform): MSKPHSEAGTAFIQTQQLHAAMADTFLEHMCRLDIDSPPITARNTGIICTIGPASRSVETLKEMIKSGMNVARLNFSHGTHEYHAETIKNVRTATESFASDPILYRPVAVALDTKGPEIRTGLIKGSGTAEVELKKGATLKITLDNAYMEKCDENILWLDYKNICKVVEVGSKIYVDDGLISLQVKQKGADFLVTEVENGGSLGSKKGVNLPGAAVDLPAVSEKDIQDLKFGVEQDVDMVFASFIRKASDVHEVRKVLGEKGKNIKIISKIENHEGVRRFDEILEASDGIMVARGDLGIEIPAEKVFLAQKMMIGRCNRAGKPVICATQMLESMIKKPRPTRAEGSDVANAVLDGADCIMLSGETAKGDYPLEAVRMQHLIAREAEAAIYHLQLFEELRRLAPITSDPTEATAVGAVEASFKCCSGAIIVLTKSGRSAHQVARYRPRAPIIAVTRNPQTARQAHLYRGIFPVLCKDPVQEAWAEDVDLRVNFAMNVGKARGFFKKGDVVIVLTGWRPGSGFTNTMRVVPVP
row,SMILES,max response [%]
1,O=C1CCc2cc(S(=O)(=O)Nc3cccc(Oc4ccccc4)c3)ccc2N1,-2.73
2,CNc1cc2c(cc1S(=O)(=O)Nc1ccc(C)c(C)c1)CCC(=O)N2,-0.656
3,Cc1ccc(NS(=O)(=O)c2cc3c(cc2N2CCC2)NC(=O)CC3)cc1C,-7.63
4,Cc1cc(NS(=O)(=O)c2ccc3c(c2)CCC(=O)N3)ccc1Cl,-0.197
5,O=C1CCc2cc(S(=O)(=O)Nc3cc(F)cc(Cl)c3)c(F)cc2N1,1.25
6,Cc1ccc(Cl)cc1NS(=O)(=O)c1cc2c(cc1Cl)CCC(=O)N2,1.5
7,Cc1ccc(N[S+](=O)([O-])c2cc3c(cc2CCc2ccccc2)NC(=O)CO3)cc1C,-3.27
8,O=C1CCc2cc(S(=O)(=O)Nc3cccc(Br)c3)ccc2N1,-2.97
9,Cc1cc(NS(=O)(=O)c2ccc3c(c2)CCC(=O)N3)ccc1F,2.58
10,Cc1c(Cl)cccc1NS(=O)(=O)c1cc2c(cc1F)NC(=O)CC2,0.151
11,Cc1ccc(NS(=O)(=O)c2ccc3c(c2)CCC(=O)N3)cc1C,-6.39
12,O=C1CCc2cc(S(=O)(=O)Nc3ccc4c(c3)CCC4)ccc2N1,-1.18
13,Cc1ccc(NS(=O)(=O)c2ccc3c(c2)CCC(=O)N3)cc1F,0.0639
14,Cn1c2cc(S(C)=O)sc2c2cnn(Cc3cccc(N)c3)c(=O)c21 (stereo not given),2.91
15,O=C1CCc2cc([S+](=O)([O-])NC3CCOCC3)ccc2N1,-5.17
16,Cc1ccc(NS(=O)(=O)c2cc3c(cc2Cl)NC(=O)C3)cc1C,2.96
17,Cc1ccc(NS(=O)(=O)c2ccc3c(c2)C(Cl)(Cl)C(=O)N3)cc1C,0.115
18,CN(C)c1cccc(S(=O)(=O)N2CCCN(S(=O)(=O)c3ccc4c(c3)OCCO4)CC2)c1,1.92
19,Nc1cccc(S(=O)(=O)N2CCCN(S(=O)(=O)c3ccc4c(c3)OCCO4)CC2)c1,-0.314
20,O=S(=O)(c1ccc2c(c1)OCCO2)N1CCN(S(=O)(=O)c2c(F)cccc2F)CC1,-8.27

row,SMILES,max response [%]
1,CCNc1cccc(S(=O)(=O)N2CCCN(S(=O)(=O)c3ccc4c(c3)OCCO4)CC2)c1,8.55
2,Cc1ccc(N(C)S(=O)(=O)c2ccc3c(c2)CCC(=O)N3)cc1C,0.78
3,O=C1CCc2cc([S+](=O)([O-])Nc3ccc(N[S+](=O)([O-])c4ccc5c(c4)CCC(=O)N5)cc3)ccc2N1,-0.299
4,Cc1cc2c(s1)c1cnn(Cc3c(Cl)ccc(C)c3F)c(=O)c1n2C,4.91
5,O=C1CCc2cc(S(=O)(=O)Nc3ccc(Cl)c(Cl)c3)ccc2N1,4.63
6,Cc1cc2c(s1)c1cnn(Cc3ccccc3F)c(=O)c1n2C,-9.51
7,CNc1cccc(S(=O)(=O)N2CCCN(S(=O)(=O)c3ccc4c(c3)OCCO4)CC2)c1,3.54
8,CSc1cc2c(s1)c1cnn(Cc3cccc(N)c3)c(=O)c1n2C,7.82
9,O=C1CCc2cc(S(=O)(=O)Nc3cccc(B(O)O)c3)ccc2N1,-3.5
10,COc1cccc(Cn2ncc3c4sc(SC)cc4n(C)c3c2=O)c1,13.2
11,Cc1ccc(NS(=O)(=O)c2ccc3c(c2)N(C)C(=O)CO3)cc1C,1.15
12,Cc1cc2c(s1)c1cnn(Cc3cc(F)ccc3F)c(=O)c1n2C,4.73
13,Cc1ccc(Cl)cc1NS(=O)(=O)c1cc2c(cc1F)NC(=O)CC2,-4.17
14,O=C1CCc2cc(S(=O)(=O)Nc3ccc(Cl)c(Cl)c3)c(F)cc2N1,2.68
15,Cc1ccc(NS(=O)(=O)c2cc3c(cc2N(C)C)CCC(=O)N3)cc1C,-0.287
16,Cc1c(Cl)cccc1NS(=O)(=O)c1cc2c(cc1Cl)CCC(=O)N2,0.521
17,Cc1cc2c(s1)c1cnn(Cc3cc(F)c(F)cc3F)c(=O)c1n2C,-8.12
18,O=C1CCc2cc(S(=O)(=O)Nc3ccc(F)c(Cl)c3)ccc2N1,-1.6
19,N#Cc1cccc(NS(=O)(=O)c2ccc3c(c2)CCC(=O)N3)c1,-2.21
20,Cc1ccc(NS(=O)(=O)c2ccc3c(c2)CCC(=O)N3)cc1Cl,8.72

# Reference: PubChem BioAssay AID2536 (National Center for Advancing Translational Sciences (NCATS), 2010)
